This is an account of results in PMC7862700, “An all-to-all approach to the identification of sequence-specific readers for epigenetic DNA modifications on cytosine”.

What all share (assay): DAPPL (digital affinity profiling via proximity ligation, sequencing); 10 mM Tris-HCl pH 7.5, 50 mM NaCl, 1 mM DTT, 4% glycerol, room temperature, 30 min; GST-TFs on glutathione beads, 16-mer random dsDNA library, 0.1% formaldehyde crosslink after washing; high values mean tight binding
In test [1] the target is T1, FLI1 (Homo sapiens, UniProt Q01543 1-452).
T1 sequence: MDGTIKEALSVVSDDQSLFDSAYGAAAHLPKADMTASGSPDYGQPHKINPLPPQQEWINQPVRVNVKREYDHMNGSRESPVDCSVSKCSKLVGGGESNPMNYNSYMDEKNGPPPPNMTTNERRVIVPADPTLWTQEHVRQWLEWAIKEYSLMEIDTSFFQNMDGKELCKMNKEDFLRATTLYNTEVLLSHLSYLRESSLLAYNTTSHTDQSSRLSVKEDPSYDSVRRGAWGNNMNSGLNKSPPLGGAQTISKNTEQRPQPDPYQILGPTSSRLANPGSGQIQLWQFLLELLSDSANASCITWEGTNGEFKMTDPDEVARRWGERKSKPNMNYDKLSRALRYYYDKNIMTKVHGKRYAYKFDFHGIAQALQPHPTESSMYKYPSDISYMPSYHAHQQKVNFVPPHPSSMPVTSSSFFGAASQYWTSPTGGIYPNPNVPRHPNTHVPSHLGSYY
Conditions: protein: recombinant; tags: N-terminal GST; dsDNA, one strand shown. The method in brief:
(§1)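 Binding signal is given per hexamer as its read frequency for a factor divided by its frequency in the tag-only sample. GST-fused human transcription factors were expressed in yeast, captured on glutathione beads, barcoded with DNA and pooled with that sample, then incubated with 200 nmole of a 16-mer random double-stranded DNA library in Tris/NaCl/DTT/glycerol buffer for 30 min at room temperature. The pools were then washed, crosslinked, proximity-ligated, amplified by PCR and sequenced on an Illumina NextSeq500.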

The target in test [2] is T2, ELK1 (Homo sapiens, UniProt P19419 1-428).
T2 sequence: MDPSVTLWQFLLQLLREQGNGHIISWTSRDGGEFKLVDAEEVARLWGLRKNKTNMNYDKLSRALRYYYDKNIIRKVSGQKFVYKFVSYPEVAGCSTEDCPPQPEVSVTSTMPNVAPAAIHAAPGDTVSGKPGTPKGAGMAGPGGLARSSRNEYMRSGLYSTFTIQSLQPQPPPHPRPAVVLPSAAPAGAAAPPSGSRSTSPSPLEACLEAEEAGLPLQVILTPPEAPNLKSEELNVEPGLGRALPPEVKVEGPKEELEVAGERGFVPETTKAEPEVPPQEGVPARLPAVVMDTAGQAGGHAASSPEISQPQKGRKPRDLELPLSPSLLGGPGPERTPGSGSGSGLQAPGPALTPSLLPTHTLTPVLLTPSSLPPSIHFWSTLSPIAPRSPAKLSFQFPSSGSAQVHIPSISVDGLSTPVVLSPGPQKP
The following applies: protein: recombinant; tags: N-terminal GST; dsDNA, one strand shown. The method in brief: as §1

Test [3] deals with T3, GABPA (Homo sapiens, UniProt Q06546 1-454).
T3 sequence: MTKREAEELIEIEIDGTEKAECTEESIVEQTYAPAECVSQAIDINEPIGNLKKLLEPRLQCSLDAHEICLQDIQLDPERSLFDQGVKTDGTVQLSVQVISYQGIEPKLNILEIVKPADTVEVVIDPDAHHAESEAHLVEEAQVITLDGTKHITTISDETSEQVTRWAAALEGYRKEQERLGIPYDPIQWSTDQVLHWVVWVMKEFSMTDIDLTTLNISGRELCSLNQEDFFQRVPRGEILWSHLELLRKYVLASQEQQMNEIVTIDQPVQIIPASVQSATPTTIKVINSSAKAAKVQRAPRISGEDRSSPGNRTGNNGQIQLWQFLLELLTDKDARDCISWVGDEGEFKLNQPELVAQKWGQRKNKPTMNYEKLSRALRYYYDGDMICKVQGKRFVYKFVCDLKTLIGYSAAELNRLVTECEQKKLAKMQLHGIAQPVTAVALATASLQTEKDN
The following applies: protein: recombinant; tags: N-terminal GST; dsDNA, one strand shown. The method in brief: as §1

Test [4] deals with T4, ERG (Homo sapiens, UniProt P11308 1-479).
T4 sequence: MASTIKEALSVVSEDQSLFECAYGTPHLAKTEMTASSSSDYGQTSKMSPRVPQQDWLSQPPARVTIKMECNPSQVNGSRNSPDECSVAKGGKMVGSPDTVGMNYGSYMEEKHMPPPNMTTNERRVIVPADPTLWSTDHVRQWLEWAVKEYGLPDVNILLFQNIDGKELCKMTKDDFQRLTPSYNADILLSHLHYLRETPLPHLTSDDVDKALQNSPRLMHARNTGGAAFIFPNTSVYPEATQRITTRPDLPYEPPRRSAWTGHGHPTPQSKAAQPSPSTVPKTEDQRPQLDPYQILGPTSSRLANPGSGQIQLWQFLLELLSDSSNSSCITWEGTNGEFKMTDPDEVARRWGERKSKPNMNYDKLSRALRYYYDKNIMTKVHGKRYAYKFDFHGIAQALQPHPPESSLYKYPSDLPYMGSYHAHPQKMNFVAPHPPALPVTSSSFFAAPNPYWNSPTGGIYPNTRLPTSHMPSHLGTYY
Conditions: protein: recombinant; tags: N-terminal GST; dsDNA, one strand shown. The method in brief:
as §1

Test [5] has as its target ELF1 (Homo sapiens, UniProt P32519 1-619). Conditions: protein: recombinant; tags: N-terminal GST; dsDNA, one strand shown. The method in brief:
as §1

For test [6], the target named is T5, EHF (Homo sapiens, UniProt Q9NZC4 1-300).
T5 sequence: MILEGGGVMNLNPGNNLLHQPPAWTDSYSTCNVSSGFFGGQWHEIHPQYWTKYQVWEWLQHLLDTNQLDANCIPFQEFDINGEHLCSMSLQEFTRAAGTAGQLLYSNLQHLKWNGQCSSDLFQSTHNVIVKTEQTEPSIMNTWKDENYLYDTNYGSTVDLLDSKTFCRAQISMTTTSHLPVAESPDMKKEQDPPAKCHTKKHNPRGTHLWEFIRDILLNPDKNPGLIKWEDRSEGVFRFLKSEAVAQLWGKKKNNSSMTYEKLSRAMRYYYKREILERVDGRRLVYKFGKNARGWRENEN
Conditions: protein: recombinant; tags: N-terminal GST; dsDNA, one strand shown. Summed up:
as §1

The target of test [7] is SPI1 (Homo sapiens, UniProt P17947 1-270). Conditions: protein: recombinant; tags: N-terminal GST; dsDNA, one strand shown. Summed up: as §1
Test [8] deals with SPIB (Homo sapiens, UniProt Q01892 1-262). Conditions: protein: recombinant; tags: N-terminal GST; dsDNA, one strand shown. The method in brief: as §1
Chain of SPIB (Q01892 whole entry): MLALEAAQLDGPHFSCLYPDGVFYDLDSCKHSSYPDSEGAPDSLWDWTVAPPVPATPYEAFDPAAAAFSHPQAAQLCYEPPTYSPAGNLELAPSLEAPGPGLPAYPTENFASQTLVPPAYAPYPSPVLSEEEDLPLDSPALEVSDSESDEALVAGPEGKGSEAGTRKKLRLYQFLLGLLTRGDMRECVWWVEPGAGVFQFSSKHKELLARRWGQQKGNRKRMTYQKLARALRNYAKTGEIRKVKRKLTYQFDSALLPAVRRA
In test [9] the target is T6, ELK3 (Homo sapiens, UniProt P41970 1-407).
T6 sequence: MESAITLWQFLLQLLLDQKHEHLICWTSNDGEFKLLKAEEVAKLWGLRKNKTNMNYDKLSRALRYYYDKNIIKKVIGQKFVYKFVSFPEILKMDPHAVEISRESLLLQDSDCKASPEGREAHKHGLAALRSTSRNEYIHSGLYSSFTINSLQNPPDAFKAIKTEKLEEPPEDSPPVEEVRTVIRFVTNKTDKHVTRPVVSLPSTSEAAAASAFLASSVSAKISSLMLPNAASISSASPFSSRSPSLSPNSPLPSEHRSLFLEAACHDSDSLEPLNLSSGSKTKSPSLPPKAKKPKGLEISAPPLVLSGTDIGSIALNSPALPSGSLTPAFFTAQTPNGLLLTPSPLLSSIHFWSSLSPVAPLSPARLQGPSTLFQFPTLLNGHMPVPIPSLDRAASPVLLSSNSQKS
Conditions: protein: recombinant; tags: N-terminal GST; dsDNA, one strand shown. The method in brief:
as §1

Test [10] concerns the target T7, FEV (Homo sapiens, UniProt Q99581 1-238).
T7 sequence: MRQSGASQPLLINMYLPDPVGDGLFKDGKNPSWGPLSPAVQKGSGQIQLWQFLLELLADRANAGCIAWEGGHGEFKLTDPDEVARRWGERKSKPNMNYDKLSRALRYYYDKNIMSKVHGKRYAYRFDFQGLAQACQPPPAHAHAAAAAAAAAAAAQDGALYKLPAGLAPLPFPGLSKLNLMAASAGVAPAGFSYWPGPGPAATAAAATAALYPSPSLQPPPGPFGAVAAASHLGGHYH
Conditions: protein: recombinant; tags: N-terminal GST; dsDNA, one strand shown. Summed up: as §1

Test [11] concerns the target ETV5 (Homo sapiens, UniProt P41161 1-510). The following applies: protein: recombinant; tags: N-terminal GST; dsDNA, one strand shown. The method in brief: as §1
The target of test [12] is HSF1 (Homo sapiens, UniProt Q00613 1-529). The following applies: protein: recombinant; tags: N-terminal GST; chain copies: 3; dsDNA, one strand shown. Summed up:
as §1

In test [13] the target is ELF4 (Homo sapiens, UniProt Q99607 1-663). The following applies: protein: recombinant; tags: N-terminal GST; dsDNA, one strand shown. The method in brief: as §1
Chain of ELF4 (Q99607 whole entry): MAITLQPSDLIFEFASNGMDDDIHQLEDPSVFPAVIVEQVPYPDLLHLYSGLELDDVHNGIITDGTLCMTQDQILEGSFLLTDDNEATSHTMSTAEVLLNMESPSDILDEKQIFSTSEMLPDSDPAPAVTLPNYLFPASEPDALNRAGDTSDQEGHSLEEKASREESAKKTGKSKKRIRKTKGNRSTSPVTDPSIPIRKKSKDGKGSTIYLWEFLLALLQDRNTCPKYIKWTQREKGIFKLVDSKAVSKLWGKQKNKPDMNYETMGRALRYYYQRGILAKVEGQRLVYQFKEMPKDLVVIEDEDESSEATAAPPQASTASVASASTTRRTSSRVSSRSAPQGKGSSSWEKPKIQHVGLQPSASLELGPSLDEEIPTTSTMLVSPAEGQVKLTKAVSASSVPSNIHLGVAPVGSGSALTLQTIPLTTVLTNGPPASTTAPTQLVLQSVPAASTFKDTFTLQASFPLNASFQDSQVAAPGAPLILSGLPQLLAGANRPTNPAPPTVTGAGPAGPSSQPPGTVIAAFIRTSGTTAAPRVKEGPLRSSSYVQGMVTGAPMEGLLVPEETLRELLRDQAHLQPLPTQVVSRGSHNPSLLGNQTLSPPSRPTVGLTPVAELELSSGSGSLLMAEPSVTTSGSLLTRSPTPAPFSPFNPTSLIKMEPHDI
Test [14] addresses T8, ELK4 (Homo sapiens, UniProt P28324-2 1-405).
T8 sequence: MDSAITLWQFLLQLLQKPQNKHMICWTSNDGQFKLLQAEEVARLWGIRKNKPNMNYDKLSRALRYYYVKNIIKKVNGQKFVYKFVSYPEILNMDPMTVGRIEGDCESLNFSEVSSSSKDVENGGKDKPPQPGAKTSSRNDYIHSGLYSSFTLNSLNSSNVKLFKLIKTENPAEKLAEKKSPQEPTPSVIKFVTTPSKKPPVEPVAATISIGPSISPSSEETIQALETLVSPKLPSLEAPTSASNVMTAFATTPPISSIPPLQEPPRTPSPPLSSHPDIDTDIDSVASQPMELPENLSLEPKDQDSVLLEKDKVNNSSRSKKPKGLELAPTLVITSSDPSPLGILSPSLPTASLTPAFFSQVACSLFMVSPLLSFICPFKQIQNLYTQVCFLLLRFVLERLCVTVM
The following applies: protein: recombinant; tags: N-terminal GST; dsDNA, one strand shown. Summed up:
as §1

Test [15] has as its target T9, ELF3 (Homo sapiens, UniProt P78545 1-371).
T9 sequence: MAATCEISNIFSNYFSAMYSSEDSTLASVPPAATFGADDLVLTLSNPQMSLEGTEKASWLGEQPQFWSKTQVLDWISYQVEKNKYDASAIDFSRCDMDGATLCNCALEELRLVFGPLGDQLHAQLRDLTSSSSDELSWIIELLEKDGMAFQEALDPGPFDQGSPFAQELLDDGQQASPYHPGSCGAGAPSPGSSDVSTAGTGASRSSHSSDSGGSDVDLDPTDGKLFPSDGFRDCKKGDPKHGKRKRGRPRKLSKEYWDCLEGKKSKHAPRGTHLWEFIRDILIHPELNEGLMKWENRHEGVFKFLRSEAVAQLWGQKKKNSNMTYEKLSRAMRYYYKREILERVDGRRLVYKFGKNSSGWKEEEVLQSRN
The following applies: protein: recombinant; tags: N-terminal GST; dsDNA, one strand shown. Summed up: as §1

Test [16] concerns the target CRX (Homo sapiens, UniProt O43186 1-299). The following applies: protein: recombinant; tags: N-terminal GST; dsDNA, one strand shown. Summed up: as §1
The target in test [17] is ETV1 (Homo sapiens, UniProt P50549 1-477). The following applies: protein: recombinant; tags: N-terminal GST; dsDNA, one strand shown. The method in brief:
as §1

For test [18], the target named is T10, ETV2 (Homo sapiens, UniProt O00321 1-342).
T10 sequence: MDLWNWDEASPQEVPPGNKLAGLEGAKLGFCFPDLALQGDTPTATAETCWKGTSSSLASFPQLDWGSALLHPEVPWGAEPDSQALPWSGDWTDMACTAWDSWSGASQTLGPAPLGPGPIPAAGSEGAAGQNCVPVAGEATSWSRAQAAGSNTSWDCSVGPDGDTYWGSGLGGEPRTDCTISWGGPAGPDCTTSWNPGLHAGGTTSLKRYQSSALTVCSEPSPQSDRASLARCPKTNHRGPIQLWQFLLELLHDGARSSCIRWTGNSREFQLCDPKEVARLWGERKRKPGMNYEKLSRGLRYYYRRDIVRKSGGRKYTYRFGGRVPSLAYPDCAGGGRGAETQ
The following applies: protein: recombinant; tags: N-terminal GST; dsDNA, one strand shown. The method in brief:
as §1

Chain of ELF1 (P32519 whole entry): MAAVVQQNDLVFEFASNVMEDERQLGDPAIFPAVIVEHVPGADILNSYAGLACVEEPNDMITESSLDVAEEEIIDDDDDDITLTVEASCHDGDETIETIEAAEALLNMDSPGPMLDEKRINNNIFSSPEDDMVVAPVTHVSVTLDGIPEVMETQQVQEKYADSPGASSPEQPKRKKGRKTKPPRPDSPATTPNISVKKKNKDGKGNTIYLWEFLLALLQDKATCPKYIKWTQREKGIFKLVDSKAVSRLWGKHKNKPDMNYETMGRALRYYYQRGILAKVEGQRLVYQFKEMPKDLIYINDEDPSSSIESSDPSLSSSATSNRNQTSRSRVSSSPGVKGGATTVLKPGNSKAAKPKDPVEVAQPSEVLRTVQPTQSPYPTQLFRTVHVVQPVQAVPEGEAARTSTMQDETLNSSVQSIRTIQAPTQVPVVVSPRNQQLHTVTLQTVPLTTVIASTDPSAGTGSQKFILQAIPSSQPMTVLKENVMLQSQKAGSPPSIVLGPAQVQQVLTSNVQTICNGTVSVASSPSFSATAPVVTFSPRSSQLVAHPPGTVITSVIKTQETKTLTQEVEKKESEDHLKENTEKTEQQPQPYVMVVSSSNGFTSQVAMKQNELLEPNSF
Chain of ETV5 (P41161 whole entry): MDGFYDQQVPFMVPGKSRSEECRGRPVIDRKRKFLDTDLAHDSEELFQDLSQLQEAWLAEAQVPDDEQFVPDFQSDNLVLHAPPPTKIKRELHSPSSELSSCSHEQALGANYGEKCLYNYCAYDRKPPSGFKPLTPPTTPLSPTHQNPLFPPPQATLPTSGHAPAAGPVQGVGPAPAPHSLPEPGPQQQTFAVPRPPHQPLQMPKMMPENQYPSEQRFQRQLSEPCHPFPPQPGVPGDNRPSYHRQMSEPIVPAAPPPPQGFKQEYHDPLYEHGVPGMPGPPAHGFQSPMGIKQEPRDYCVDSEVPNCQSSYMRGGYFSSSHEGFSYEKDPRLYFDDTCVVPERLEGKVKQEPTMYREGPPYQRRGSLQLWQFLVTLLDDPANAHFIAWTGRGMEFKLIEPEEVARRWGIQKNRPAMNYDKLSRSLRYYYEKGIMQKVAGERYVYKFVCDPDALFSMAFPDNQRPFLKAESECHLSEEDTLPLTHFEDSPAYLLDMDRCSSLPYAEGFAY
Chain of CRX (O43186 whole entry): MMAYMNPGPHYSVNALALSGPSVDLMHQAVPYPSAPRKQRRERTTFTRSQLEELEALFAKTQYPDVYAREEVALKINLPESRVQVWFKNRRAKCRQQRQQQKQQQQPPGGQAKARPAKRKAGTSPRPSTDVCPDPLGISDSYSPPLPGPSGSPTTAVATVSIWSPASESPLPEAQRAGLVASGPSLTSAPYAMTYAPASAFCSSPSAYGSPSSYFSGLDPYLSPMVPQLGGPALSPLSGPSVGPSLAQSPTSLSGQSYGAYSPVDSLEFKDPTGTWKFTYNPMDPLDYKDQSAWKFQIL
Chain of HSF1 (Q00613 whole entry): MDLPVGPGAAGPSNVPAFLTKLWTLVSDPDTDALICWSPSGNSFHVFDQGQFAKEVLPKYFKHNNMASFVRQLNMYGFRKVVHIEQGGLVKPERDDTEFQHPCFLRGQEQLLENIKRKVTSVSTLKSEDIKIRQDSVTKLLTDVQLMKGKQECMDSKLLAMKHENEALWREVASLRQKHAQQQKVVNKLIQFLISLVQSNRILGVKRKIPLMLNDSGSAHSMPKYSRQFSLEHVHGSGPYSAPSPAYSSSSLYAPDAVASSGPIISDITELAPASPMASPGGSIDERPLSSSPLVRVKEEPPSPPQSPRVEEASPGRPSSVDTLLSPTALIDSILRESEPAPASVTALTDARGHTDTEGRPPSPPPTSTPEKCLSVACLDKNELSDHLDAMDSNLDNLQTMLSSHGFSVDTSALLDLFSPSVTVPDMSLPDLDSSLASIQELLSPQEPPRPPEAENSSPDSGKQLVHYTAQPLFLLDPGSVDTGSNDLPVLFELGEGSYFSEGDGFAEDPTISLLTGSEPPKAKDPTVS
Chain of ETV1 (P50549 whole entry): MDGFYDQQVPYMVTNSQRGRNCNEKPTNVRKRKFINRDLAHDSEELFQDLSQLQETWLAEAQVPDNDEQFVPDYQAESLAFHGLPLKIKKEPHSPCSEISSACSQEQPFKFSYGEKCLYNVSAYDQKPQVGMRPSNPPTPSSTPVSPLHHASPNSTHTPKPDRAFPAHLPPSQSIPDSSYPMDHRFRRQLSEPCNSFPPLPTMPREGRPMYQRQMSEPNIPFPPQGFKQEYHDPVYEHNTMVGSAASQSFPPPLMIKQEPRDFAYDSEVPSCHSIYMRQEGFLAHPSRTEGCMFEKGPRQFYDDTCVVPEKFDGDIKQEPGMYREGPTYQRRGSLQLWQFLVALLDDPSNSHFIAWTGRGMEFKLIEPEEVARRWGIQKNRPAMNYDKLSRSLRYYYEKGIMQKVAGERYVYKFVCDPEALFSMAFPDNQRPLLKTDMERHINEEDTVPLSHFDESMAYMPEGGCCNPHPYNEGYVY

With ATCGCT, the binding signal is 1.09 fold enrichment (6-mer frequency, TF over GST control) in test [1]; 1.09 fold enrichment (6-mer frequency, TF over GST control) in test [2]; 1.09 fold enrichment (6-mer frequency, TF over GST control) in [3]; 1.01 fold enrichment (6-mer frequency, TF over GST control) in test [4]; 1.04 fold enrichment (6-mer frequency, TF over GST control) in test [5]; 1.08 fold enrichment (6-mer frequency, TF over GST control) in test [6]. Moreover, the binding signal was 1.02 fold enrichment (6-mer frequency, TF over GST control) in test [7]; 1.14 fold enrichment (6-mer frequency, TF over GST control) in test [8]; 1.1 fold enrichment (6-mer frequency, TF over GST control) in test [9]; 1.06 fold enrichment (6-mer frequency, TF over GST control) in [10]; 1.07 fold enrichment (6-mer frequency, TF over GST control) in test [11]; 1.08 fold enrichment (6-mer frequency, TF over GST control) in test [12]. Moreover, the binding signal in test [13] was 1.15 fold enrichment (6-mer frequency, TF over GST control); in test [14], 1.06 fold enrichment (6-mer frequency, TF over GST control); in test [15] it was 1.05 fold enrichment (6-mer frequency, TF over GST control); in test [16], 1.19 fold enrichment (6-mer frequency, TF over GST control); in [17] it was 1.08 fold enrichment (6-mer frequency, TF over GST control).
Consider TAGATC, for which the binding signal in test [1] is 1.05 fold enrichment (6-mer frequency, TF over GST control); in test [2] it was 1.14 fold enrichment (6-mer frequency, TF over GST control); in test [4] it was 1 fold enrichment (6-mer frequency, TF over GST control); in test [5] it was 1.06 fold enrichment (6-mer frequency, TF over GST control); in test [6], 1.04 fold enrichment (6-mer frequency, TF over GST control); in test [9], 1.21 fold enrichment (6-mer frequency, TF over GST control). Besides, the binding signal was 1.06 fold enrichment (6-mer frequency, TF over GST control) in test [10]; 1.06 fold enrichment (6-mer frequency, TF over GST control) in test [11]; 1.49 fold enrichment (6-mer frequency, TF over GST control) in [12]; 1.13 fold enrichment (6-mer frequency, TF over GST control) in test [13]; 1.2 fold enrichment (6-mer frequency, TF over GST control) in [18]; 1.51 fold enrichment (6-mer frequency, TF over GST control) in test [16]. Also, the binding signal in test [17] is 1.04 fold enrichment (6-mer frequency, TF over GST control).
